Our source for the composite z-score, composite Z-score and z-score values is PubChem BioAssay.

Experiment [1] deals with Albumin (Bos taurus) (UniProt P02769). The experiment can be described thus: bovine serum albumin binders on microarray, profiling panel, artefact control for SMM control protein annotation, biochemical, small-molecule microarray, Alexa647 label, 635/667 nm fluorescence (AID 1118).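 Note: score merges 667 nm emission intensity and signal-to-noise per printed compound spot.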 The following applies: BSA-A647 binding, fluorescence 635 nm, higher = more signal.
Chain of Albumin (Bos taurus) (P02769 whole entry, looked up): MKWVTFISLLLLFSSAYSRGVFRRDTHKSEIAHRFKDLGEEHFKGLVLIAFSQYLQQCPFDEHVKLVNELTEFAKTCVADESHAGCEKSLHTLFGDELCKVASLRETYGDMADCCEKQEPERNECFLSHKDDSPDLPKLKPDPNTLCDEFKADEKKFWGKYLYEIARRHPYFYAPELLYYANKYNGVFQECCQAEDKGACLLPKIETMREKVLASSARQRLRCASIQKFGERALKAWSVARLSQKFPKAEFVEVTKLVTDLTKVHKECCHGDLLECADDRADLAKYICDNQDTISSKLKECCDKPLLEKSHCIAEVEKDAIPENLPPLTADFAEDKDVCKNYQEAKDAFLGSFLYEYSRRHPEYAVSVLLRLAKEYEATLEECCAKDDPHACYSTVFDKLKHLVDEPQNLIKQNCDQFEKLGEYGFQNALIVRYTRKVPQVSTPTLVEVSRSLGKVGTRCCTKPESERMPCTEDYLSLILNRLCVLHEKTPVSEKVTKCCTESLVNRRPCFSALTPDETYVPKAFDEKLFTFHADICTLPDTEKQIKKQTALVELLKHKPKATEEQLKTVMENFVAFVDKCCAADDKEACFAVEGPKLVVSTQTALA
Experiment [2] is described as follows: small-molecule microarray binders of probe aXIP, primary screen, biochemical, NeuroSMM set, 635/667 nm fluorescence (AID 1119).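 Note: probe is the protein aXip251-270 applied at 1 µg/mL to compound-printed slides; binding of probe to printed compounds measured as 667 nm fluorescence plus signal to noise.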 The following applies: higher = more signal, called active from +8 up or from −8 down.
A short description of experiment [3]: small-molecule binders of probe aNOTCH3, primary screen, biochemical, small-molecule microarray, 635/667 nm fluorescence (AID 1120).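 Note: probe is a biotin-tagged antibody raised against NOTCH3 rather than NOTCH3 protein; score merges spot fluorescence near 667 nm with spot signal to noise.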 The following applies: higher = more signal.
Experiment [4] can be described thus: small-molecule binders of probe aNOTCH2, primary screen, biochemical, small-molecule microarray, 635/667 nm fluorescence (AID 1121).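 Note: score merges feature fluorescence read at 667 nm with its signal to noise.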 The settings on record: higher = more signal.
Experiment [5] addresses Carbonic anhydrase 2 (Homo sapiens) (UniProt P00918). The experiment can be described thus: CAII small-molecule binders, profiling panel, biochemical, small-molecule microarray, Alexa647-labelled CAII (AID 1122). The following applies: CAII-A647 binding fluorescence, higher = more signal.
Experiment [6] is described as follows: COS7 lysate on small-molecule microarray, probe aHis, 635 nm (AID 1123).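 Note: z-score combines 667nm fluorescence intensity with signal-to-noise per printed compound spot.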 The following applies: COS7 cell lysate, fluorescence, higher = more signal.
Experiment [7] in a line: compound binding in COS7 lysate, probe aLAP1, primary screen, cell lysate, small-molecule microarray (AID 1124).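 Note: lysate comes from COS7 cells expressing LAP1 and is applied at 0.3 µg/mL; score merges spot fluorescence near 667 nm with signal-to-noise over triplicate slides.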 The following applies: probe aLAP1, fluorescence, higher = more signal.
Experiment [8] relates to Sam68 (KHDRBS1). As to the kind of experiment: Sam68 small-molecule binders, primary screen, biochemical, small-molecule microarray, 635 nm fluorescence (AID 1125).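 Note: score merges 667 nm channel intensity with signal to noise over triplicate slides.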 The following applies: small-molecule microarray binding, higher = more signal.
For experiment [9], the system named is Chordin-like protein 2 (CHRDL2). The experiment can be described thus: CHRDL2 small-molecule binders, primary screen, biochemical, small-molecule microarray, 635 nm fluorescence (AID 1126).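 Note: printed compound slides probed with Chrdl2 protein at 4 µg/mL for 1 h at 4 C; score merges 667 nm emission intensity with signal to noise over three replicate slides.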 The settings on record: small-molecule microarray binding, fluorescence 635 nm; higher = more signal.
In experiment [10] the target is Concanavalin-A (Canavalia ensiformis) (UniProt P02866). As to the kind of experiment: ConA small-molecule binders, primary screen, artefact control for SMM control protein annotation, biochemical, small-molecule microarray, Alexa647 label, 635 nm (AID 1127).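 Note: z combines 667 nm emission intensity with signal-to-noise across three replicate slides.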 The following applies: ConA-A647 binding fluorescence, higher = more signal.
Chain of Concanavalin-A (Canavalia ensiformis) (P02866 whole entry, looked up): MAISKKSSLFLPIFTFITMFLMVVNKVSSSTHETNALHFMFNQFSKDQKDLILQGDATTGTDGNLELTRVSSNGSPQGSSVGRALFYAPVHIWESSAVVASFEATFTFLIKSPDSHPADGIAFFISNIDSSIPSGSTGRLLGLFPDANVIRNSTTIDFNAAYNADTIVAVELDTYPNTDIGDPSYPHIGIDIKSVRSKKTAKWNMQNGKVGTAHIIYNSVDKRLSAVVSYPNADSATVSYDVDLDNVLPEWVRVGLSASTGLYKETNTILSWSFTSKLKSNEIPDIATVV
Experiment [11] in a line: anti-His antibody binders, primary screen, artefact control for SMM control protein annotation, biochemical, small-molecule microarray, 635 nm fluorescence (AID 1128).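 Note: score merges feature fluorescence with signal-to-noise for each printed compound spot.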 The following applies: anti-His Alexa647 antibody binding, higher = more signal.
The subject of experiment [12] is Human papillomavirus type 1a E7 protein (residues 1-88). As to the kind of experiment: HPV1a E7 small-molecule binders, primary screen, biochemical, small-molecule microarray, residues 1-88, 635 nm (AID 1129). The settings on record: small-molecule microarray binding, fluorescence 635 nm; higher = more signal.
Experiment [13] has as its target Focal adhesion kinase 1 (Homo sapiens) (UniProt Q05397). As to the kind of experiment: small-molecule microarray binders of FAK, primary screen, biochemical, 635/667 nm fluorescence, BSA, DTT (AID 1130).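 Note: composite of spot emission at 667 nm and signal to noise over triplicate slides.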 The following applies: PTK2 binding, 635 nm fluorescence, higher = more signal.
Experiment [14] concerns Fibrinogen (Alexa647-labelled). As to the kind of experiment: fibrinogen binders on compound microarrays, profiling panel, artefact control for SMM control-protein annotation, biochemical, small-molecule microarray, 635/667 nm fluorescence (AID 1131).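 Note: z-score merges 667 nm fluorescence with per-spot signal-to-noise over triplicate slides.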 The following applies: fibrinogen-A647 binding fluorescence, higher = more signal.
For experiment [15], the target named is Follistatin (Homo sapiens) (UniProt P19883). As to the kind of experiment: follistatin binders on small-molecule microarrays, primary screen, biochemical, small-molecule microarray, 635/667 nm fluorescence (AID 1132). The following applies: FST binding, 635 nm fluorescence, higher = more signal.
Chain of Follistatin (Homo sapiens) (P19883 whole entry, looked up): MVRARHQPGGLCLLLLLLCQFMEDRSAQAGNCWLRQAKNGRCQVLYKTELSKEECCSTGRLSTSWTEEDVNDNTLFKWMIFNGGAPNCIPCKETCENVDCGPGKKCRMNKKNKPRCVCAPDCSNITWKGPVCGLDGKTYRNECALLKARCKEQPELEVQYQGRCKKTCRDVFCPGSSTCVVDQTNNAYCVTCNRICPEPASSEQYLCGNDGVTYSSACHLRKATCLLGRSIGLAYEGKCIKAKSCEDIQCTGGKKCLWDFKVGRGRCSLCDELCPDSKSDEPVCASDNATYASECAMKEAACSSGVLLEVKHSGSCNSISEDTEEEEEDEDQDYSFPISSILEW
Experiment [16] addresses Fibroblast growth factor 2 (Homo sapiens) (UniProt P09038). The experiment can be described thus: FGF2 binders on small-molecule microarrays, primary screen, biochemical, small-molecule microarray, 635/667 nm fluorescence (AID 1133). The following applies: small-molecule microarray binding, FGF2, fluorescence 635/667; higher = more signal.
Experiment [17] in a line: mitochondrial membrane potential change in A549 cells, profiling panel, cell-based, JC-1 fluorescence, basal, 24 h, 100 nL (AID 1138).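 Note: A549 lung adenocarcinoma cells under basal conditions with no added stimulus; test concentration not given here.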 The settings on record: higher = more signal.
In experiment [18] the test system is Lefty1. As to the kind of experiment: Lefty1 binders on small-molecule microarrays, primary screen, biochemical, small-molecule microarray, 635/667 nm fluorescence (AID 1139). The following applies: small-molecule microarray binding, fluorescence 635/667; higher = more signal.
The subject of experiment [19] is wheat germ agglutinin (Triticum aestivum), Alexa647-labelled. As to the kind of experiment: wheat germ agglutinin binders on compound microarrays, profiling panel, artefact control for SMM control-protein annotation, biochemical, small-molecule microarray, 635/667 nm fluorescence (AID 1140).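 Note: score merges 667 nm feature emission with signal to noise over triplicate slides.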 The following applies: WGA-A647 binding, 635 nm fluorescence, higher = more signal.

Experiment [20] has as its target Luciferin 4-monooxygenase (Photinus pyralis) (UniProt P08659). The experiment can be described thus: firefly luciferase enzyme inhibitors, primary screen, biochemical, luminescence, purified enzyme, 2006 set (AID 1141).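 Note: cell-free assay with purified firefly luciferase at 100 ng per well in PBS; test concentration not given here.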 The following applies: SteadyGlo luminescence, 30 min, higher = more signal, called active from +8 up or from −8 down.

SMILES strings stand for the structures. Calls of active or inactive are those of the source.

Chain of Focal adhesion kinase 1 (Homo sapiens) (Q05397 whole entry, looked up): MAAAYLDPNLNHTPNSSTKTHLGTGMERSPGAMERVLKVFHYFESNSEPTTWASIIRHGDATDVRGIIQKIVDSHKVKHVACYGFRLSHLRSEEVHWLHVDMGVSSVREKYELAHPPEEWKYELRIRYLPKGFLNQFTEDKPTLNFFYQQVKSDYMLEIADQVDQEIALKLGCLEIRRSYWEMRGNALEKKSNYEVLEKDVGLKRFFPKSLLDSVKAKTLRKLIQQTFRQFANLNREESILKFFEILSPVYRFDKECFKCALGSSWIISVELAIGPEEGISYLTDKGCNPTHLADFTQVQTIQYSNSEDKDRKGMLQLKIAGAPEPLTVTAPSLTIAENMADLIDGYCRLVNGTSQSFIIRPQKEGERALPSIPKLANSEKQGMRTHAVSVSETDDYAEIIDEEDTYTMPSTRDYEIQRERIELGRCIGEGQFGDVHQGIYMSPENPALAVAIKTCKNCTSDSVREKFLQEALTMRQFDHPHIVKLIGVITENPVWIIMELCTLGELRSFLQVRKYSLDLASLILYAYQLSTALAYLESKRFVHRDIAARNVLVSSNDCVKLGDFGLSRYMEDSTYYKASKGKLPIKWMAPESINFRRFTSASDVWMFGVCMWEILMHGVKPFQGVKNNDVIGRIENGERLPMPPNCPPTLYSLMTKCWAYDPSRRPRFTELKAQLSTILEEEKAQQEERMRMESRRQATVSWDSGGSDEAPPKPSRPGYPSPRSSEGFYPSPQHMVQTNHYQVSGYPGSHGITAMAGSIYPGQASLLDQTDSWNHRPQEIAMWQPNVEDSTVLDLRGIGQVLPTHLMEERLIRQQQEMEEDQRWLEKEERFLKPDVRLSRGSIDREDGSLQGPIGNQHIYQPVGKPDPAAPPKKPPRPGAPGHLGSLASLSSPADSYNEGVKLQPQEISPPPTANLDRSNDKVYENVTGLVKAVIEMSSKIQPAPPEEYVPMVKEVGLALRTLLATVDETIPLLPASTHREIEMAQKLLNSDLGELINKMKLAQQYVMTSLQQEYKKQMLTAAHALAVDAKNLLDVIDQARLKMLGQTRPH
Chain of Luciferin 4-monooxygenase (Photinus pyralis) (P08659 whole entry, looked up): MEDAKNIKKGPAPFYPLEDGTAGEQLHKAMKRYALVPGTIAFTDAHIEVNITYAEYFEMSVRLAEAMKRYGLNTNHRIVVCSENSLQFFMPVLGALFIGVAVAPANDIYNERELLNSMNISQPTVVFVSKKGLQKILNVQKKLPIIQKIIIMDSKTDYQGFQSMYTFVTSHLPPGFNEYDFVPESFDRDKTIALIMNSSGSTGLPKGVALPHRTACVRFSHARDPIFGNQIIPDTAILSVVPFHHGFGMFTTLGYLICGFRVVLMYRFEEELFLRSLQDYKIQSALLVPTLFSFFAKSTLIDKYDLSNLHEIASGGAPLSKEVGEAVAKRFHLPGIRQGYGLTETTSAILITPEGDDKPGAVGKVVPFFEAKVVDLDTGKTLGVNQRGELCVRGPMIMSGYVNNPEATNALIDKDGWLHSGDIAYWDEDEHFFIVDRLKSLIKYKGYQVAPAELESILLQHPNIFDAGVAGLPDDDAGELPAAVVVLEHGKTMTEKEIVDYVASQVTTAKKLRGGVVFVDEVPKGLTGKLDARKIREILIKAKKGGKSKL
Chain of Fibroblast growth factor 2 (Homo sapiens) (P09038 whole entry, looked up): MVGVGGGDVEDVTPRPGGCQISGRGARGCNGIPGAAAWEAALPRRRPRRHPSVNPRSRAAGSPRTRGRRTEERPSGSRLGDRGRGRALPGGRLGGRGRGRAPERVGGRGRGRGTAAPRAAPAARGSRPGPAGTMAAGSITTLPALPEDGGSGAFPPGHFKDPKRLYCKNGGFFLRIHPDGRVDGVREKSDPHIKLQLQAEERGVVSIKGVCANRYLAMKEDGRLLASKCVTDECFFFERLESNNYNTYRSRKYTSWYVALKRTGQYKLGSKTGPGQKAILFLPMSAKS

As to `C[C@@H]1CCC2C(=O)N(Cc3ccccc3)C[C@@H](O)CN2[C@H]1c1ccc(Br)cc1` (stereo not given in full), the composite z-score in [1] was 0.33; in [3], -0.0362; in experiment [4], -0.176; in experiment [5], 0.375; in experiment [6], 0.669; in [7] it was -0.0066. The composite z-score in experiment [8] is 0.621; in experiment [9] it was 0.374; in [10] it was 0.646; in experiment [11], 0.737; in experiment [12] it was 0.0101; in [13] it was -0.24. In addition, the composite z-score was determined as 0.909 in experiment [14]; 0.49 in [15]; 0.425 in [16]; 0.399 in experiment [18]; 0.623 in experiment [19]. Moreover, the composite Z-score in [2] was 0.0923 (inactive). The z-score was 1.89 in [17] and -1.86 (inactive) in experiment [20].
With `CN(C)CCCNC(=O)[C@@H]1c2ccccc2C(=O)N(Cc2cc(F)cc(C(F)(F)F)c2)[C@H]1c1ccc(CO)cc1`, the composite z-score in experiment [1] was 0.277; in experiment [3] it was -0.0976; in experiment [4], -0.114; in experiment [5], 0.783; in experiment [6], 0.969; in experiment [7], 0.578. Also, the composite z-score was 0.946 in experiment [8]; 1.08 in [9]; 0.21 in experiment [10]; 0.77 in [11]; 1.07 in [12]; -0.0288 in experiment [13]. The composite z-score in experiment [14] is 0.216; in [15], 1.28; in [16], 0.309; in [18], -0.271; in [19], 0.039. Moreover, the composite Z-score in experiment [2] was 0.451 (inactive). Also, the z-score in experiment [17] was -0.00183; in [20] it was 0.0764 (inactive).
With `CC(C)=CCCC(C)=CCON=C1C[C@@H](O)[C@@H](O)[C@@H]2[C@@H]3C(=O)N(C[C@@H]4CCCO4)C(=O)[C@@H]3CC[C@@H]12`, the composite z-score was -0.506 in experiment [1]; -0.0328 in [3]; -0.0907 in experiment [4]; 0.452 in [5]; 0.877 in [6]; -0.108 in [7]. Besides, the composite z-score in experiment [8] came out at 1.3; in experiment [9], 1.39; in experiment [10], 0.296; in experiment [11] it was 0.875; in experiment [12], 1.13; in [13] it was 0.121. The composite z-score in [14] was 0.971; in experiment [15] it was 1.06; in experiment [16] it was 1.07; in experiment [18] it was 1.26; in experiment [19], 0.59. For the same molecule, in [2], the composite Z-score was 2.86 (inactive). In addition, the results for the z-score in experiment [17] and in experiment [20] were -0.26 and 0.722 (inactive), respectively.
For `Cn1c(=O)n2n(c1=O)[C@H]1[C@H](O)[C@@H]3O[C@@H]3C(=NOC[C@@H](O)COCc3ccco3)[C@H]1CC2`, the composite z-score is 0.125 in experiment [1]; 0.236 in experiment [3]; -0.208 in experiment [4]; -0.142 in experiment [5]; 0.145 in experiment [6]; -0.0856 in experiment [7]. The composite z-score in experiment [8] was 0.373; in [9], 0.535; in [10], 0.59; in [11] it was -0.272; in [12] it was 0.722; in experiment [13] it was 0.0225. Also, the composite z-score in experiment [14] is 0.617; in [15], 0.357; in [16], 0.468; in experiment [18] it was 0.777; in [19], -0.0253. Moreover, in experiment [2], the composite Z-score was -0.383 (inactive). The z-score in [17] was 0.596; in experiment [20], -0.508 (inactive).
For `Cn1cccc1C(O)C1C=CC2C(=O)NC(=O)C2N1Nc1ccccn1` (stereo not given), the composite z-score was 0.809 in [1]; -0.0166 in [3]; -0.171 in [4]; 0.914 in experiment [5]; -0.318 in experiment [6]; 0.503 in experiment [7]. The composite z-score was -1.45 in [8]; 0.148 in experiment [9]; -0.0954 in experiment [10]; 0.195 in experiment [11]; -0.789 in experiment [12]; -0.35 in [13]. In addition, the composite z-score in [14] was -0.0084; in experiment [15], 0.776; in experiment [16], 0.126; in [18], 0.097; in experiment [19], 1.03. The composite Z-score in [2] was 0.0019 (inactive). Moreover, the results for the z-score in [17] and in experiment [20] were -1.96 and -1.41 (inactive), respectively.
